Experimental data as given in PubChem BioAssay AID743293 (Broad Institute, 2014).
Potency and affinity values are given separately.

Target: Caspase-9 (Homo sapiens) (UniProt P55211)
Assay: inhibitors of purified CASP9 protease – biochemical, fluorescence, plate reader, cherry-picked samples, selectivity assay for caspase-6 inhibitor project, dose response (AID 743293)
Conditions: purified caspase-9, Z-LEHD-R110 cleavage fluorescence; series mostly up to 35 µM; activity change, negative = inhibition: at the top concentration;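 active means compounds lowering fluorescence with a fitted half-maximal concentration at or below a set limit tied to top dose; inconclusive means flat curve with 30 to 70% inhibition, or poor fit; inactive means the rest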

Sequence of Caspase-9 (Homo sapiens) (P55211 whole entry, looked up): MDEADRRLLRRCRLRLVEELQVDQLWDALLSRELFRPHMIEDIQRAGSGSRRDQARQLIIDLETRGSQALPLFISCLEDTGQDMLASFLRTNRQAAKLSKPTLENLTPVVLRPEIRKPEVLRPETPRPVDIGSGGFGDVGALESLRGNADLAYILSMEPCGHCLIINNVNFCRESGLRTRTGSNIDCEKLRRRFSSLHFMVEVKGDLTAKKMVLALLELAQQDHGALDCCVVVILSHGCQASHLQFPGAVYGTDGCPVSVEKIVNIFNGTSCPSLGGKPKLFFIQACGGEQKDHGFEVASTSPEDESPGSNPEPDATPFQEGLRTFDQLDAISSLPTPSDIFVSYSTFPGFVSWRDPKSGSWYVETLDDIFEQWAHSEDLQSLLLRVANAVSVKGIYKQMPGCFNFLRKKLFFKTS

Activity change, negative = inhibition, inactive:
Cc1cccc(NC(=O)CNC(=O)c2cccc(-n3cccc3)c2)c1C 4.32%
CC(CNc1ccccc1O)C(=O)O (stereo not given) -4.67%
O=C1CN(C(=O)COC(=O)c2ccc([N+](=O)[O-])s2)c2ccccc2N1 1.28%
Cc1[nH]nc(S(=O)CC(=O)O)c1[N+](=O)[O-] (stereo not given) 6.6%
CN(CC(=O)Nc1ccccc1Cl)C(=O)COC(=O)c1ccc([N+](=O)[O-])s1 -8.48%
O=C(O)CC(CCc1ccccc1)OC1OC(CO)C(O)C(O)C1O (stereo not given) 6%
COc1ccc(NC(=O)CN(C)C(=O)c2cccc(-n3cccc3)c2)cc1 1.4%
Nc1cc2c(cc1Br)[nH]c(=O)c1ccccc12 -8.46%
O=c1oc2ccccc2c2oc3cc(O)c(O)cc3c12 13.4%
COCCn1c2nc(=O)n(-c3ccccc3)c(=O)c-2nc2ccccc21 189%
O=C(O)CCc1ccc(-c2ccc(Br)cc2)n1CC(=O)O -0.071%
O=c1oc(-c2ccccc2)nc2sc3c(c12)CCC3 -0.653%
Cc1ccc(S(=O)(=O)Nc2csc(C)c2C(=O)O)cc1 2.43%
Cn1cnnc1SCC(=O)Nc1ncc([N+](=O)[O-])s1 3.93%
Cc1c(CCC(=O)O)c(=O)oc2c(C)c(OCc3ccccc3Cl)ccc12 2.99%
CO[C@H]1CN(C)C(=O)c2cc(NC(C)=O)ccc2OC[C@@H](C)N(C(=O)CC2CC2)C[C@H]1C 26.4%
O=c1c(CO)cc(CO)cc(CO)c1O -3.26%
CCCCN(C(=O)c1cccc(-n2cccc2)c1)c1c(N)n(Cc2ccccc2)c(=O)[nH]c1=O 16.8%
CCCCN(C(=O)c1cccc(-n2cccc2)c1)c1c(N)n(CCC)c(=O)[nH]c1=O 12.8%
COc1cc(-c2ccc(Nc3ccccc3C(=O)O)c(OC)c2)ccc1Nc1ccccc1C(=O)O 0.463%
Cc1oc2c(cc(NS(=O)(=O)c3ccc(C(C)C)cc3)c3ccccc32)c1C(=O)O 14.4%
CCOC(=O)c1sc2nc(OCCN3CCOCC3)cc(C)c2c1N 6.72%
O=P(c1ccccc1)(c1ccccc1)c1cc(S(=O)(=O)O)ccc1O -5.38%
CN(CC(=O)Nc1c(Cl)cccc1Cl)C(=O)c1cccc(-n2cccc2)c1 12.2%
O=C(COC(=O)c1ccccc1)Nc1ncc([N+](=O)[O-])s1 -6.14%
Cc1ccc(NC(=O)CN(C)C(=O)c2cccc(-n3cccc3)c2)cc1 2.92%
CNS(=O)(=O)c1cccc(C(=O)OCC(=O)N2c3ccccc3NC(=O)C2(C)C)c1 10.5%
O=c1cc2c(=O)oc3cc(O)c(O)oc3c2c(O)c1O -13.2%
CC(C)(C)c1ccc(NC(=O)COC(=O)c2ccc([N+](=O)[O-])s2)cc1 -5.62%
CCOc1ccc2nc3cc(NCc4ccc(OC)cc4)ccc3c(N)c2c1 -6.35%
